Our source for the outcome and max response values is PubChem BioAssay (NCATS).

Each structure is given as a SMILES string. Values joined by “and” are separate entries in the source; they are usually repeats but may differ in a detail not shown here. Identical values can stand only once. A number with no mark means an inactive call. Records with an inconclusive call do not appear. Active and inactive are the calls of the source. Unless noted, the call rests on the fitted dose curve; in most records, active means well fitted curve in the direction sought with a large enough effect; inconclusive means small, poorly fitted or top-dose-only effect, or another doubt; inactive means no such curve, though single readings can be large; an effect the other way counts as inactive or inconclusive.

A short description of assay [1]: qHTS for compounds that reverse cellular toxicity of Amyloid beta (A-beta) peptide in yeast: LOPAC Validation Assay (AID 720559).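 Further: plate controls were DMSO for no effect and equimolar ferric chloride plus clioquinol rescue for full effect.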 To be noted: yeast expressing A-beta; series mostly up to 46.1 µM. A digest of the protocol: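 OD600 growth readout after 48 hr at 30 C; A-beta-toxic yeast plus pinned compounds in medium. Normalization: DMSO = negative, equimolar FeCl3 + clioquinol = positive.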
A general note: Quantitative high-throughput screening tests each substance at several concentrations.

Assay [2] can be described thus: qHTS for Activators of Parkin Expression: LOPAC Validation Assay (NLuc Reporter) (AID 720572). Particulars: Parkin promoter NanoLuc reporter cells, luminescence, percent of positive control, DMSO as zero; series mostly up to 46.1 µM. A digest of the protocol:
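Compound effects on Parkin promoter activity were measured as NanoLuc luminescence after 24 h at 37 C. The neuronal reporter line also carried FLuc, which was read first. LOPAC compounds were tested at 7 concentrations, with normalization to DMSO (0%) and positive control (100%).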

Assay [3] is described as follows: qHTS for Activators of Parkin Expression: LOPAC Validation Assay (FLuc Reporter) (AID 720573). To be noted: Cell line, PRKN promoter firefly luciferase reporter, vehicle wells = 0, positive control = 100%; series mostly up to 46.1 µM. A digest of the protocol:
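FLuc luminescence read-out from a neuronal line expressing a Parkin-promoter-driven coincidence reporter. Cells treated 24 h at 37 C, 5% CO2 with compounds at 7 concentrations; signal increase normalized to DMSO and positive control.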

Assay [4] addresses T1, Hexokinase-4 (Homo sapiens) + Glucokinase regulatory protein (Homo sapiens) (UniProt P35557+Q14397). Put plainly: qHTS assay for inhibitors of recombinant human GCK-GKRP interaction: Diaphorase-coupled assay (AID 743205). Particulars: G6PDH/diaphorase resorufin fluorescence; series mostly up to 57.5 µM. In outline: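 Resorufin fluorescence (525/590 nm), read each minute over 30 min, reports GCK activity coupled via G6PDH and diaphorase. Reaction: 10 nM GST-GCK, 10 nM FLAG-GKRP, 5 mM glucose, 0.4 mM ATP, 0.15 mM NADP+, 0.1 mM resazurin.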

Assay [5] concerns the target T1, Hexokinase-4 (Homo sapiens) + Glucokinase regulatory protein (Homo sapiens). Put plainly: qHTS assay for inhibitors of recombinant human GCK-GKRP interaction: ADP-Glo assay (AID 743206).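 Further: plate controls were DMSO plus enzyme for no effect and no enzyme for full effect.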 Particulars: ADP-Glo luminescence, 60 min, 0% = vehicle-only wells with enzyme present; series mostly up to 76.9 µM. A digest of the protocol: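 Pin-transferred compounds meet a 15 nM GST-GCK/15 nM FLAG-GKRP/2 uM S6P mix (dispense concentrations). ATP is then added to 0.4 mM final with 5 mM glucose, and the reaction runs 60 min at room temperature. ADP is quantified luminescently.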

Assay [6] has the same target. As to the kind of experiment: qHTS assay for inhibitors of recombinant human GCK-GKRP interaction: HTRF assay (AID 743207).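 Further: 0% = DMSO with GCK present and -100% = DMSO wells lacking GCK.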 To be noted: recombinant GCK-GKRP HTRF binding, 60 min, with sorbitol-6-phosphate; series mostly up to 57.5 µM. In outline: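 HTRF read-out (ex 320 nm; 615/665 nm emission) after 60 min RT equilibration of 5 nM GST-GCK, 5 nM FLAG-GKRP, 2 uM S6P, compound and anti-FLAG/anti-GST detection antibodies; signal normalized between DMSO wells with and without GCK.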

The nature of assay [7]: qHTS Assay for Identifying Gametocytocidal Compounds (AID 743244).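 Further: on the % scale 0 is the no-effect control and ±100 the full control effect; actives lower the fluorescent signal which means gametocytes are killed.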 To be noted: P. falciparum 3D7 stage III-V gametocytes, alamarBlue, 72 h; max response: hits give low values. A digest of the protocol: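 Compounds are pinned into medium, gametocytes (stage III–V, 3D7, 20,000 cells/well) added, and plates held 72 h at 37 °C in 5% CO2. AlamarBlue follows for 24 h before fluorescence reading.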

Assay [8] can be described thus: qHTS assay for small molecule agonists of the antioxidant response element (ARE) signaling pathway measured by Nrf2-dependant transcriptional activity (AID 720636; active means well fitted curve in the direction sought with a large enough effect in the repeat runs; an effect the other way counts as inactive or inconclusive; further: % of control where 0% means no effect). To be noted: ARE-luc HepG2, Nrf2 luciferase reporter, 16 h; series mostly up to 92.4 µM. A digest of the protocol: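 ARE-luc HepG2 cells carrying an Nrf2-responsive luciferase reporter were plated in medium with 1% dialyzed FBS, left 6 hr at 37 C to attach, then exposed to compound for 16 hr. Luciferase luminescence was read after ONE-Glo addition.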

Assay [9] can be described thus: qHTS assay for small molecule agonists of the antioxidant response element (ARE) signaling pathway measured by Nrf2-dependant transcriptional activity - cell viability counter screen (AID 720653; active means well fitted curve in the direction sought with a large enough effect in the repeat runs; an effect the other way counts as inactive or inconclusive; further: on the % scale 0 is the no-effect control and ±100 the full control effect). To be noted: ARE-bla HepG2 viability, CellTiter-Glo ATP luminescence, 16 h; hits give low values. A digest of the protocol:
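Cytotoxicity counter screen: intracellular ATP quantified by CellTiter-Glo luminescence in the same ARE-bla HepG2 plates, after 16 h compound exposure and a 2 h beta-lactamase substrate step.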

A short description of assay [10]: qHTS assay for small molecule antagonists of the retinoid-related orphan receptor gamma (ROR-gamma) signaling pathway - cell viability counter screen (AID 720652; active means well fitted curve in the direction sought with a large enough effect in the repeat runs; an effect the other way counts as inactive or inconclusive;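 further: CHO reporter cells with doxycycline-induced ROR-gamma expression; compound exposure lasted 16 hr before ATP read; on the % scale 0 is the no-effect control and ±100 the full control effect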). Particulars: RORgamma reporter cell line viability counter screen; series mostly up to 92.2 µM. In outline: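 CHO RORE-LUC/TET-ROR line, 1,000 cells/well, 37 C 5% CO2 5 hr; cpd or DMSO + doxycycline induction, 16 hr. CellTiter-Glo, 30 min RT, luminescence = ATP content.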

Assay [11] is described as follows: qHTS assay for cell viability of HEK293 cells (AID 743288). Further: on the % scale 0 is the no-effect control and ±100 the full control effect; nearly all actives have a fitted effect of over 50% in size. Particulars: ATP luminescence (CellTiter-Glo), 18 h, hits give low values. In outline:
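ATP luminescence (CellTiter-Glo) reports metabolically competent cell number after parental HEK293 cells, 2,000/well, were treated with DMSO-dissolved compounds for 18 h at 37 C; reagent incubation 30 min, room temperature.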

Assay [12] in a line: qHTS assay for cell viability of the p53RE-bla HCT-116 cell line (AID 743292). Further: on the % scale 0 is the no-effect control and ±100 the full control effect; nearly all actives have a fitted effect of over 55% in size. Particulars: p53RE-bla HCT-116 viability, ATP luminescence, 16 h; series mostly up to 95 µM. A digest of the protocol: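 CellSensor p53RE-bla HCT-116 cells, 4,000/well, preincubated 5 h at 37 C, then exposed to compounds in DMSO for 16 h at 37 C. Viability read as CellTiter-Glo luminescence (intracellular ATP) after 30 min at room temperature.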

Assay [13] deals with Arylsulfatase A (Homo sapiens) (UniProt P15289). Put plainly: qHTS screen for enhancers of Arylsulfatase A (ASA1): LOPAC Validation Assay (AID 720538). Further: 0% is about no effect. Particulars: ASA enzyme activity, LOPAC qHTS enhancer assay; series mostly up to 57.5 µM. A digest of the protocol:
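Read-out: fluorescence at Ex=525/Em=598 nm after 1N NaOH final stop. Patient fibroblasts carrying ASA-I179S had 48h compound exposure, then 14h room-temperature pNCS hydrolysis (0.5mM final) in lysis buffer. Signal increase = enhanced activity.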

The target in assay [14] is Tyrosine-protein kinase Yes (Homo sapiens) (UniProt P07947). Put plainly: qHTS for small molecule inhibitors of Yes1 kinase: Primary Screen (AID 686947).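 Further: plate controls were DMSO with enzyme for no effect and no-enzyme DMSO wells for full effect; nearly all actives have a fitted effect of over 60% in size.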 To be noted: Yes1 kinase biochemical qHTS inhibition; series mostly up to 76.9 µM. In outline: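 In this qHTS format, inhibition is expressed relative to DMSO controls with enzyme (maximum) and without enzyme (minimum). The 60 min room-temperature reaction uses 0.1 mM ATP, with ADP detected by luminescence.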

Assay [15] in a line: qHTS for small molecule inhibitors of Yes1 kinase: Counter Assay (AID 686950).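 Further: no kinase present so only ADP-Glo detection of a fixed ADP amount is tested; luminescence from ADP-Glo reporting ADP in a fixed ATP and ADP mixture; 0% = DMSO wells with ATP plus ADP and -100% = ATP-only wells without ADP.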 Particulars: series mostly up to 76.9 µM. In outline: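 ADP-Glo luminescence read after a 60 min room-temperature incubation of compound with an ATP/ADP mix (0.08 mM/0.02 mM) and no kinase, following a 20 min compound preincubation. Signal scaled between ATP+ADP (max) and 0.1 mM ATP-only (min) wells; Tris pH 7.5, Mg2+, DTT.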

The target in assay [16] is Nuclear receptor ROR-gamma (Homo sapiens) (UniProt P51449). Put plainly: qHTS assay for small molecule antagonists of the retinoid-related orphan receptor gamma (ROR-gamma) signaling pathway (AID 651802).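 Further: CHO cells with doxycycline-induced ROR-gamma expression; luciferase reporter luminescence driven by ROR response element; on the % scale 0 is the no-effect control and ±100 the full control effect; nearly all actives have a fitted effect of over 60% in size.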 To be noted: ROR-gamma antagonist cell reporter assay; series mostly up to 92.2 µM. A digest of the protocol: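 Luciferase read-out: ONE-Glo luminescence after 30 min at room temperature, following 16hr doxycycline induction at 37C, 5% CO2 of CHO cells with TET-inducible ROR and RORE-LUC reporter; decreased luminescence = reduced reporter activity.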
Sequence of Nuclear receptor ROR-gamma (Homo sapiens) (P51449 whole entry, looked up): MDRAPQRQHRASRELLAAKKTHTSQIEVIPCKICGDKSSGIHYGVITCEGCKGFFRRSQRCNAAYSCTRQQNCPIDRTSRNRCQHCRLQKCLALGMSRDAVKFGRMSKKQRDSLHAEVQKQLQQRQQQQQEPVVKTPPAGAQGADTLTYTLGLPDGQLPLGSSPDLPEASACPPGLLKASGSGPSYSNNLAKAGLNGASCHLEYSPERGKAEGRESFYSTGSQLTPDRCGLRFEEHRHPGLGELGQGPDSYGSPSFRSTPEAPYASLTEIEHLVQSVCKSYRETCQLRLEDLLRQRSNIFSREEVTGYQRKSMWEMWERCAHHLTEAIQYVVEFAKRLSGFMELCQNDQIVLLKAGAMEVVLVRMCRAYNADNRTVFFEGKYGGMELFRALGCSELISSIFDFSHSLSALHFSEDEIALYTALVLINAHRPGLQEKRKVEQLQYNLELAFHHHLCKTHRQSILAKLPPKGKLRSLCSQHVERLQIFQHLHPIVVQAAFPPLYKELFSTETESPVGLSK

T1 sequence (P35557 whole entry, looked up): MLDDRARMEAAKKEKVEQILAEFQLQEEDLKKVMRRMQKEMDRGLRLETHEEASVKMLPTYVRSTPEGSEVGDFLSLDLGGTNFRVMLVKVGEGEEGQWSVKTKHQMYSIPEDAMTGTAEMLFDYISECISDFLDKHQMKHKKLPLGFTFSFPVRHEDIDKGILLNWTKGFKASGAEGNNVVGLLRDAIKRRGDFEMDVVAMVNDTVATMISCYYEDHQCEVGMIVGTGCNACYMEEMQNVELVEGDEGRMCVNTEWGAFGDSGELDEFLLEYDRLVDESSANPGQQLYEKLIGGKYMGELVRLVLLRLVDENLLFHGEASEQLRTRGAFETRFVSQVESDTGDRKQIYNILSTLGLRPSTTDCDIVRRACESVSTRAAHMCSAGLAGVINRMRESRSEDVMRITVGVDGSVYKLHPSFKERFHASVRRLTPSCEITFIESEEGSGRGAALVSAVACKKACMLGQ
T1 sequence (Q14397 whole entry, looked up): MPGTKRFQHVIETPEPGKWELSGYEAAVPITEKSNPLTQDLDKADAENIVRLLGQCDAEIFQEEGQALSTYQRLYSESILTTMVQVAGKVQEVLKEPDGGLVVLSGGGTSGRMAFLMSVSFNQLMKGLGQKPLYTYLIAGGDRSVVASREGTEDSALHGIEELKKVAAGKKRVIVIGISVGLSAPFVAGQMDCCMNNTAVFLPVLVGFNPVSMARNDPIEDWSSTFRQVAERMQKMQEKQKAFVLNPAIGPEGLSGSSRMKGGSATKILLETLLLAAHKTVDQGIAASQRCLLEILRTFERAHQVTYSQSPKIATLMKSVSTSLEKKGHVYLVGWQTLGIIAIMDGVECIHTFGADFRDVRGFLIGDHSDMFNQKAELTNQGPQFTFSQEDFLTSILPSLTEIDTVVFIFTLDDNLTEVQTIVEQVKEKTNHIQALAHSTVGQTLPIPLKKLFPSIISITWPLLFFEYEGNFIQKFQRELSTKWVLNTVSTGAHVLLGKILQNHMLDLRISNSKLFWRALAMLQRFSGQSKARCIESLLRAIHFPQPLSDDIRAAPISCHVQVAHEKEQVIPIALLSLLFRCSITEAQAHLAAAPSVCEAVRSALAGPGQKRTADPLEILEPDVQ
Sequence of Tyrosine-protein kinase Yes (Homo sapiens) (P07947 whole entry, looked up): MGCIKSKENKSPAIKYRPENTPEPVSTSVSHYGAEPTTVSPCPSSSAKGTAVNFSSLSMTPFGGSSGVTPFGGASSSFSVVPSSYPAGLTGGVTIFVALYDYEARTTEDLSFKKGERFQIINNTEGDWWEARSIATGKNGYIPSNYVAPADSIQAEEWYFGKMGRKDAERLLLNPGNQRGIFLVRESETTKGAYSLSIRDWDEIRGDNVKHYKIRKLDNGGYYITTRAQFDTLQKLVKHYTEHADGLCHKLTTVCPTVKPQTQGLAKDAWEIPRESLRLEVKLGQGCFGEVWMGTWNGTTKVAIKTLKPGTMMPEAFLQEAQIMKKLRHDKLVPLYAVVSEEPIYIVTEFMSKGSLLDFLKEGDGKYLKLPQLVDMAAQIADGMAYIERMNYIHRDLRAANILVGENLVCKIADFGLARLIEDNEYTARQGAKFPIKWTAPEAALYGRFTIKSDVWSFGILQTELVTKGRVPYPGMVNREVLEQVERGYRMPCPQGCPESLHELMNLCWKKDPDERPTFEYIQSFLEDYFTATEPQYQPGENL
Sequence of Arylsulfatase A (Homo sapiens) (P15289 whole entry, looked up): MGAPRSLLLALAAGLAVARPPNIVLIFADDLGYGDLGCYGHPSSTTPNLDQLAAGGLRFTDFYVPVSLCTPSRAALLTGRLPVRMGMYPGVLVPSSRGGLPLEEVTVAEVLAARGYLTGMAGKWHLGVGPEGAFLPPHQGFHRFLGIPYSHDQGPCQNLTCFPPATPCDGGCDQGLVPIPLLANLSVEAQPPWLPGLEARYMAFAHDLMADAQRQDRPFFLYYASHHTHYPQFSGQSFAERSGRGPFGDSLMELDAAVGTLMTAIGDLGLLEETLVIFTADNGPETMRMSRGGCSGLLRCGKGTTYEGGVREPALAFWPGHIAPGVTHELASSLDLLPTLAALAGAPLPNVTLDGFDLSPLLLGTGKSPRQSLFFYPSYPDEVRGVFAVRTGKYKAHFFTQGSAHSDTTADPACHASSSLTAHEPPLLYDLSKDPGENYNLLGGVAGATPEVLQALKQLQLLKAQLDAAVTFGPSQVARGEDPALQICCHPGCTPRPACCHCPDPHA

In the case of `NCCCC(=O)O`, the compound was called inactive in [1], in assay [2], in assay [3], in [4], in assay [5] and in [6]. In addition, the max response in assay [7] was 8.69% and -6.82%.

For `O=S(=O)(c1ccccc1)N(CC(F)(F)F)c1ccc(C(O)(C(F)(F)F)C(F)(F)F)cc1`, the compound was classed as inactive in assay [8]. The max response in assay [9] was -21.3%.

For `CCCCCCCCCC(=O)O`, the outcome in [8], in assay [10] and in assay [12] was inactive. The max response in assay [9] was -4.59% and -4.9%; in [7] it was 10.1%; in [11], -4.02% and 2.71%.

Take `O=C(CO)[C@@H](O)[C@H](O)[C@H](O)CO`: the max response in [7] is 0.975%.

Turning to `CC(C(=O)O)c1ccc(C2CCCCC2)c2ccccc12` (stereo not given), the max response in assay [7] was 16%.

Consider `CCCC1([C@H](O)C/C=C/[C@H]2[C@H](O)CC(=O)[C@@H]2CCCCCCC(=O)OC)CCC1`, for which, in assay [7], the max response was 2.12%.

Turning to `CN[C@H]1CC[C@@H](c2ccc(Cl)c(Cl)c2)c2ccccc21`, the result in assay [13], in assay [1], in assay [2], in assay [3], in assay [4] and in [5] was inactive. The outcome in assay [6] was inactive.

In the case of `O=S(O)CO`, in [7], the max response is 18.2%.

With `O=C1C(c2[nH]c3ccc(S(=O)(=O)O)cc3c2O)=Nc2ccc(S(=O)(=O)O)cc21`, the max response in assay [7] is -2.9% and 36.3% and 37.5%.

As for `C[C@H]1C[C@@H]2[C@H]([C@@H](O)C[C@@]3(C)[C@H]2CC[C@]3(O)C(=O)COC(=O)CCC(=O)O)[C@@]2(C)C=CC(=O)C=C12`, the max response in assay [7] is -6.5%.

Consider `CC(=O)S[C@@H]1CC2=CC(=O)CC[C@]2(C)[C@H]2CC[C@@]3(C)[C@@H](CC[C@@]34CCC(=O)O4)[C@H]12`, for which the result in [8] and in [12] was inactive. Besides, the max response was -12% in [9] and 15.7% in [7].

Take `CCC(c1ccccc1)c1noc(CCN(CC)CC)n1` (stereo not given): in assay [7], the max response was 15%.

For `COc1cc(F)c(F)c(Nc2ccc(I)cc2F)c1NS(=O)(=O)C1(CC(O)CO)CC1` (stereo not given), the compound was classed as inactive in [14] and in [15].

In the case of `NCCCNCCCCNC(=O)C(O)NC(=O)CCCCCCN=C(N)N` (stereo not given), the max response in assay [7] is -11.8%.

Take `CCCCCCCC/C=C\CCCCCCCC(=O)OC[C@@H](O)[C@H]1OC[C@H](O)[C@H]1O`: the compound was classed as inactive in assay [8] and in assay [12]. Further, the values for the max response in [9] and in assay [11] were 4.25% and -9.48%, respectively.

Regarding `C=Cc1ccccc1`, the outcome in assay [16], in assay [8], in assay [10] and in assay [12] was inactive. The max response was 5.41% and 3.34% in [9]; 5.81% in [7]; 4.36% and 2.49% in assay [11].

`CCCCCCCC(=O)CC[C@@H]1[C@@H](C/C=C\CCCC(=O)OC(C)C)[C@@H](O)C[C@H]1O`: the max response in assay [7] is 0.0052%.

As for `COc1cc(C[C@@H]2NCCc3cc(O)c(O)cc32)cc(OC)c1OC`, the max response in [7] is -17.1%.

In the case of `C[C@H](CSC(=O)c1ccccc1)C(=O)N1C[C@@H](Sc2ccccc2)C[C@H]1C(=O)O`, the max response in assay [7] was 13.2%.

`COC(C)=O`: the result in assay [16], in assay [8], in assay [10] and in assay [12] was inactive. For the same compound, the max response in assay [9] was 11.2%; in assay [7], 1.99%; in [11], -4.96%.

With `CN(C)Cc1ccccc1`, the outcome in assay [16], in assay [8], in [10] and in assay [12] was inactive. For the same compound, the max response was -3.95% in [9], 9.16% in assay [7] and 0.0798% in assay [11].

In the case of `O=C(O)CC(O)(CC(=O)O)C(=O)O`, the call in assay [16], in assay [10] and in [12] was inactive. The max response is 1.31% and -9.81% and -4.69% in [9]; -6.07% and -4.96% and -7.26% in [11].

Take `CO[C@H]1C[C@H](O[C@H]2[C@H](C)O[C@@H](O[C@@H]3/C(C)=C/C[C@@H]4C[C@@H](C[C@]5(C=C[C@H](C)[C@@H](C6CCCCC6)O5)O4)OC(=O)[C@@H]4C=C(C)[C@@H](O)[C@H]5OC/C(=C\C=C\[C@@H]3C)[C@]54O)C[C@@H]2OC)O[C@@H](C)[C@@H]1O`: in assay [7], the max response was -11.6%.

With `CS(=O)(=O)OCCCNCCCOS(C)(=O)=O`, the max response in assay [7] was -15.1%.

`CN(C)CCOc1ccccc1Cc1ccccc1` (tested in a mixture with another compound): in assay [7], the max response is 6.62%.

With `CCCN(CC)C(CC)C(=O)Nc1c(C)cccc1C` (stereo not given), the max response in assay [7] is 0.657%.

Regarding `CC(=O)O[C@H]1CC[C@@]2(C)C(=CC[C@@H]3[C@@H]2CC[C@]2(C)C(c4cccnc4)=CC[C@@H]32)C1`, the max response in assay [7] was -2.25%.

Take `CCOc1ccc(N=C(C)Nc2ccc(OCC)cc2)cc1`: in assay [7], the max response is -5.06%.
